# Nrf2 inh: Nrf2 qHTS screen for inhibitors; A549 ARE-Fluc reporter, luciferase luminescence, 18-24 h; AID 504444, 2011; hit rate 2.1% among 360,000; Potency, µM (series often up to 46 µM), for inactives: at the top dose activity change, negative = inhibition, hits mostly inhibitors; also: potency is read from the fitted curve at half-maximal effect; % is scaled to controls: 0 for no effect and ±100 for the full control effect; nearly all actives have a fitted effect of over 60% in size
#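 Reporter: ARE-Fluc in A549. Exposure: 18-24 h, 37 °C, 5% CO2, 5% FBS OPTI-MEM. Readouts: fluorescent cytotoxicity (CellTiter-Fluor), then luminescent Nrf2 signal after BugLite.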
# A549 tox-1: Nrf2 qHTS screen for inhibitors: counterscreen for cytotoxicity. hit rate 0.16% among 390,000. Potency, µM (titrated, usually from 46 µM), for inactives: at the top dose activity change, negative = cytotoxicity, hits mostly inhibitors. A549 ARE-Fluc cells, CellTiter-Fluor viability, 18-24 h. AID 504648, 2011; also: potency is read from the fitted curve at half-maximal effect; % is scaled to controls: 0 for no effect and ±100 for the full control effect
#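 A549 ARE-Fluc cells in 5% FBS OPTI-MEM, 5000 cells/well, rested 2 h then exposed to compounds in concentration-response for 18-24 h at 37 °C. Viability by CellTiter-Fluor fluorescence (Ex 405/Em 525) after 30 min; luciferase luminescence (BugLite, 15 min, RT) read afterwards.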
# TCR act: Activators of T cell receptors: qHTS campaign. 330,000 tested, under 10 active. primary human leukocytes, anti-CD3, IL-2 HTRF, 48 h. AID 504894, 2011. Potency, µM (titrated, usually from 9.22 µM), without a hit: at the top dose activation of IL-2 secretion, actives largely listed as activators; also: % of control where 0% means no effect
#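 Compounds are tested in HTS on primary human leukocytes co-incubated with a-CD3 beads for 48 hr. IL-2 output is measured by time-resolved FRET.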
# CCT chaperon mod: High-Throughput Screening for Modulators of Cytosolic Chaperonin Activity | AID 651819, 2012 | hit rate 0.3% among 360,000 | activity change, % (concentration not given with the values), hits read low | purified chaperonin ATPase assay, HTRF ADP detection, 30 min; in the data active = activity change below about -30%; also: % is scaled to controls: 0 for no effect and ±100 for the full control effect
#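 ATPase activity: ADP formed was measured by HTRF Transcreener (665/615 nm ratio) after 30 min at 37 deg C with 10 uM ATP. Compounds screened at one 76 uM concentration against 40 or 20 nM TRiC in Tris pH 7.4/KCl/MgCl2/DTT buffer.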
# A-T KAP1 phos: qHTS Assay for Identifying a Potential Treatment of Ataxia-Telangiectasia | F2112 A-T fibroblasts, KAP-1 phosphorylation AlphaLISA; neocarzinostatin DNA damage 30 min before lysis | Potency, µM (series often up to 57.5 µM), without a hit: at the top dose activation, hits mostly activators | hit rate 0.19% among 320,000 | AID 485349, 2010; also: potency is read from the fitted curve at half-maximal effect; % of control where 0% means no effect; nearly all actives have a fitted effect of over 45% in size
#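 hTERT-immortalized A-T patient fibroblasts (F2112), 500 cells/well in OPTI-MEM, 1% FBS, got compounds for 60 min, then NCS for 30 min at 37C. Lysates were then assayed for phospho-KAP-1 by AlphaLISA (anti-pKAP1 donor, anti-KAP1 acceptor beads), 6 hr at 25C.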
# Nrf2 activator: qHTS of Nrf2 Activators; AREc32 ARE-luciferase reporter (MCF7-derived line), luminescence, 24 h; hit rate 0.31% among 410,000; Potency, µM (doses to about 46.1 µM), without a hit: at the highest dose activation, most hits filed as activators; also: potency is read from the fitted curve at half-maximal effect; % of control where 0% means no effect; nearly all actives have a fitted effect of over 65% in size
#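 Luminescent ARE reporter assay in AREc32_Fluc cells: overnight plating at 37 deg C, 24 hr compound incubation, Steady-Glo added, 30 min RT before reading.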
# FLuc enzyme inh: Nrf2 qHTS screen for inhibitors: Purified Fluc Biochemical Counterscreen for Hit Validation; shares compounds with Nrf2 inh; purified firefly luciferase, luminescence inhibition; Potency, µM (doses to about 57.5 µM), for the others: at the top dose activity change, negative = inhibition, hits mostly inhibitors; hit rate 4% among 1,400; AID 720522, 2013; also: potency is read from the fitted curve at half-maximal effect; % is scaled to controls: 0 for no effect and ±100 for the full control effect; nearly all actives have a fitted effect of over 65% in size
# Target sequence (P08659 whole entry, looked up): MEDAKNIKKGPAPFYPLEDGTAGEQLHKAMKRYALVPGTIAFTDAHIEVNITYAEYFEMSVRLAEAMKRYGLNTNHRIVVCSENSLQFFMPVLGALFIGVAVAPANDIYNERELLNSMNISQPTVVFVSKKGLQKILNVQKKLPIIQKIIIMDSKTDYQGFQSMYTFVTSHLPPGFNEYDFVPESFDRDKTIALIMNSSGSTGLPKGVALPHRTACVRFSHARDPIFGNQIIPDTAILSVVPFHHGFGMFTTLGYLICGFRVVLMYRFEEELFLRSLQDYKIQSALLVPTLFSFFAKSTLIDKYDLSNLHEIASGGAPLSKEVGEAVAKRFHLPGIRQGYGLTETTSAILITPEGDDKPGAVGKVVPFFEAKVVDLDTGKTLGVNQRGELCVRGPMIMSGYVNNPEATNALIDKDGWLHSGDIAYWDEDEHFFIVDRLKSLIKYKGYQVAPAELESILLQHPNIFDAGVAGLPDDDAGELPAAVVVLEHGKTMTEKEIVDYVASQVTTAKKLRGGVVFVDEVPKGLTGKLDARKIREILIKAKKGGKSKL
# A549 tox-2: Nrf2 qHTS screen for inhibitors: A549 ARE-Fluc Cytotoxicity Counterscreen for Hit Validation | Potency, µM (series often up to 46.1 µM), without a hit: at the highest dose activity change, negative = cytotoxicity, most hits filed as inhibitors | hit rate 2% among 1,400 | shares compounds with Nrf2 inh | AID 720523, 2013 | A549 ARE-Fluc cells, cytotoxicity counterscreen;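 also: potency is read from the fitted curve at half-maximal effect; cells exposed to compounds for 18 to 24 hours; % is scaled to controls: 0 for no effect and ±100 for the full control effect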
# ARE-Fluc inh: Nrf2 qHTS screen for inhibitors: Nrf2 A549 ARE-Fluc Confirmation Assay for Hit Validation; shares compounds with Nrf2 inh; A549 ARE-firefly luciferase reporter, luminescence; Potency, µM (doses to about 46.1 µM), inactives show at the top dose activity change, negative = inhibition, hits mostly inhibitors; hit rate 74% among 1,400; AID 720524, 2013; also: potency is read from the fitted curve at half-maximal effect; % is scaled to controls: 0 for no effect and ±100 for the full control effect; nearly all actives have a fitted effect of over 65% in size
# Active calls of the source: *; ? = inconclusive; · = no result shown; [ ] = remark or other dose. An excerpt weighted towards active compounds, which were near 2.6% of everything screened. Unless noted, calls follow the shape of the dose curve; as a rule, active = well fitted curve in the direction sought with a large enough effect; inconclusive = small, poorly fitted or top-dose-only effect, or another doubt; inactive = no such curve, though single readings can be large; an effect the other way counts as inactive or inconclusive.
SMILES,Nrf2 inh,A549 tox-1,TCR act,CCT chaperon mod,A-T KAP1 phos,Nrf2 activator,FLuc enzyme inh,A549 tox-2,ARE-Fluc inh
CN(C)S(=O)(=O)c1ccc(N2CCN(S(=O)(=O)c3ccc(F)cc3)CC2)c(Cl)c1,5.8µM*,-17%,1%,2,11%,2%,-1%,-18%,?
Cc1ccc(N2CCN(S(=O)(=O)N3CCCCC3)CC2)c(C)c1,6.5µM*,-15%,3%,0,-1%,0%,3%,9%,9%
CCCCCCCNC(=O)C1(CC2CC(c3ccc(Cl)cc3)=NO2)CCN(C(=O)CCCCCBr)CC1 (stereo not given),-17%,-10%,4%,-1,-20%,4%,·,·,·
Cc1cc(C)c(C(N)=O)c(SCC(=O)c2cc(C)n(-c3cc(C)on3)c2C)n1,2.3µM*,-12%,6%,0,?,0%,-1%,-8%,?
Cc1cc2c(s1)c1cnn(Cc3cc(F)ccc3C)c(=O)c1n2C,5%,-2%,·,·,·,·,·,·,·
Nc1cc(S(=O)(=O)Nc2ccccc2Cl)ccc1N1CCCCC1,7.3µM*,-10%,2%,1,3%,0%,9.5µM*,-4%,15µM*
CCc1ccc(C#CC2=CC(=O)CC(C)(C)C2)cc1,·,·,·,0,·,?,·,·,·
Cc1cccc(NC2=NC(C)(C)N=C(N)N2)c1,5.2µM*,-8%,3%,2,4%,0%,2%,-6%,4.6µM*
Cc1cc(C)c2cccc(NC(=S)NC(=O)c3ccccc3)c2n1,5%,15%,9%,-1,-1%,?,·,·,·
COc1cc(NC(=O)c2ccc(-c3nc(CSc4ccccc4)c(C)o3)cc2)cc(OC)c1,7.3µM*,0%,·,·,·,0%,-15%,-8%,7.3µM*
CC(On1c(-c2ccccc2)nc2ccc(Cl)cc21)C(=O)O (stereo not given),11%,-2%,0%,-2,-3%,4%,·,·,·
COc1ccc(C(=O)NC(C)c2ccccc2)cc1Br (stereo not given),-16%,3%,-5%,-3,2%,0%,·,·,·
CCCc1ccc(-c2ccc(/C=C/C(=O)O)cc2)nc1,0.037µM*,0%,0%[46.1 µM],0,0%,-3%,0.27µM*,-4%,0.058µM*
CC(=O)N(C)C1=C(N2CCOCC2)C(=O)c2ccccc2C1=O,0.46µM*,8.2µM*,4%,0,2%,-2%,-20%,16µM*,5.8µM*
O=C(Nc1ccc(Oc2cccnc2)nc1)c1ccc(C(F)(F)F)cc1,5.8µM*,0%,-7%,0,21%,0%,?,-5%,4.6µM*
CCC1(C)NC(c2ccc3c(c2)OCO3)=CC(c2ccccc2O)N1 (stereo not given),6%,1%,·,·,·,·,·,·,·
CCN(CC)S(=O)(=O)c1ccc(/C=C/C(=O)Nc2ccc(F)c(F)c2F)cc1,?,-4%,-2%[46.1 µM],-3,·,6%,-10%,-5%,?
COC(=O)c1c(C)oc2ccc(N(C(=O)c3ccncc3)S(=O)(=O)c3c(C)cc(C)cc3C)cc12,4.1µM*,-3%,·,·,·,0%,1%,-8%,5.8µM*
O=C(CNC(=O)c1ccccc1)OC(CCc1ccccc1)C(=O)Nc1cc(C(F)(F)F)ccc1Cl (stereo not given),13%,0%,·,·,·,·,·,·,·
Cc1cc(C)cc(Oc2coc3cc(O)ccc3c2=O)c1,?,-3%,-50%,-3,10%,0%,·,·,·
COC(=O)c1c(NC(=O)c2cccnc2)sc(C(=O)N(C)C)c1C,?,0%,3%[46.1 µM],-2,0%,0%,·,·,·
O=NN(CCc1ccncc1)c1ccc(OCc2ccccc2)cc1,6.5µM*,-19%,2%,0,20%,4%,-28%,-3%,5.8µM*
CCC1=Nc2cc(C(=O)NC3CCCC3)ccc2Sc2ccc(Cl)cc21,7%,-5%,·,·,·,4%,·,·,·
CCc1cccc(NC(=O)C2CCN(S(=O)(=O)c3ccc4c(c3)CC(C)N4C(C)=O)CC2)c1 (stereo not given),7.3µM*,-19%,2%,-3,-16%,-1%,0%,-6%,9.2µM*
COc1cc(CNCc2ccc(OC)cc2OC)cc(OC)c1,7.3µM*,-7%,·,-4,11%,0%,3%,-3%,?
SMILES,Nrf2 inh,A549 tox-1,TCR act,CCT chaperon mod,A-T KAP1 phos,Nrf2 activator,FLuc enzyme inh,A549 tox-2,ARE-Fluc inh
Clc1ccc(/C=C/c2ccnc3ccccc23)c(Cl)c1,·,·,·,·,·,·,?,-6%,?
COc1ccc(N2CCN(C(=O)COc3cccc4ccccc34)CC2)cc1,2.6µM*,?,3%,-1,1%,-1%,-6%,8%,-5%
CCN(C(=O)c1ccc(C(C)(C)C)cc1)c1nnc(Cn2nnc3ccccc32)s1,5.8µM*,?,6%,-1,-8%,5%,1%,-15%,6.5µM*
O=C1CCCC2=C1C1(CCSCC1)N=C(Nc1nc3ccccc3o1)N2,-2%,8%,·,·,·,·,·,·,·
Cc1cc(C)n(Cc2ccc(C(=O)Nc3ccc(Br)cc3C)o2)n1,-10%,1%,1%[46.1 µM],2,-21%,0%,·,·,·
CC(Sc1nc2ccccc2c(=O)n1C)C(=O)Nc1ccc2c(c1)OCCO2 (stereo not given),5.2µM*,-13%,0%,-2,13%,0%,-1%,3%,?
Cc1cc(C(=O)NC2CCCc3c2cnn3-c2cccc(C)c2C)n(C)n1 (stereo not given),0.21µM*,-21%,-10%,0,-5%,0%,-1%,?,0.021µM*
O=C(N/N=C/c1ccc[nH]1)c1ccc(O)cc1,-7%,-15%,·,-1,-2%,0%,·,·,·
CCOc1ccc(C(NC(=O)CC)c2c(O)ccc3ccccc23)cc1 (stereo not given),-16%,-13%,-2%,-1,7%,0%,·,·,·
O=c1cc(N2CCN(c3cccc(Cl)c3)CC2)[nH]c(=O)n1C1CCCCC1,?,?,-7%,-7,5%,-1%,-1%,?,·
Cc1cc(C)nc(SCc2ccc(C(=O)NNC(=O)Nc3cccc(Cl)c3)cc2)n1,9.2µM*,?,6%[46.1 µM],2,-1%,-3%,-23%,?,15µM*
